Measured values reported in PMC7862700, “An all-to-all approach to the identification of sequence-specific readers for epigenetic DNA modifications on cytosine”.

Key:
Test in all cases: DAPPL (digital affinity profiling via proximity ligation, sequencing); 10 mM Tris-HCl pH 7.5, 50 mM NaCl, 1 mM DTT, 4% glycerol, room temperature, 30 min; GST-TFs on glutathione beads, 16-mer random dsDNA library, 0.1% formaldehyde crosslink after washing; high values mean tight binding
Settings in all cases: protein: recombinant; tags: N-terminal GST; dsDNA, one strand shown
[1] = target: T1, FLI1 (Homo sapiens, UniProt Q01543 1-452)
T1 sequence: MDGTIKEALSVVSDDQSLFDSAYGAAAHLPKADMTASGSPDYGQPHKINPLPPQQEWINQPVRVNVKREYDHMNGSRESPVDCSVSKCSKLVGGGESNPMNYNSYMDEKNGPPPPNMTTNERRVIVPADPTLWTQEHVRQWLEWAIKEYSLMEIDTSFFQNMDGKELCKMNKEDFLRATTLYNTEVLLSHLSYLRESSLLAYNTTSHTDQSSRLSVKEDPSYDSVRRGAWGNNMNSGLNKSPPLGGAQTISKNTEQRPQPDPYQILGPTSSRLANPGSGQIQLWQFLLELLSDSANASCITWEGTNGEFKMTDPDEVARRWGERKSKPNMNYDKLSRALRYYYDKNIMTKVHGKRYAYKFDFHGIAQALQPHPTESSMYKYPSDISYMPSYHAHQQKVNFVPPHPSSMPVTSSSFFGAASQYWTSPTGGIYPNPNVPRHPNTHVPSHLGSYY
How it was run: (§1)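 The binding signal reported is, for every hexamer, its read frequency for a factor over its read frequency for the tag-only sample. Reads came from pools of yeast-expressed, GST-fused human transcription factors on glutathione beads, barcoded with DNA and mixed with that sample, which were incubated with 200 nmole of a random double-stranded 16-mer DNA library in Tris/NaCl/DTT/glycerol buffer at room temperature for 30 min. After washing, the pools were crosslinked with 0.1% formaldehyde, proximity-ligated with BsaI/T4 ligase for 1 h at 37 °C, PCR-amplified and sequenced on an Illumina NextSeq500.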

[2] = target: T2, ELK1 (Homo sapiens, UniProt P19419 1-428)
T2 sequence: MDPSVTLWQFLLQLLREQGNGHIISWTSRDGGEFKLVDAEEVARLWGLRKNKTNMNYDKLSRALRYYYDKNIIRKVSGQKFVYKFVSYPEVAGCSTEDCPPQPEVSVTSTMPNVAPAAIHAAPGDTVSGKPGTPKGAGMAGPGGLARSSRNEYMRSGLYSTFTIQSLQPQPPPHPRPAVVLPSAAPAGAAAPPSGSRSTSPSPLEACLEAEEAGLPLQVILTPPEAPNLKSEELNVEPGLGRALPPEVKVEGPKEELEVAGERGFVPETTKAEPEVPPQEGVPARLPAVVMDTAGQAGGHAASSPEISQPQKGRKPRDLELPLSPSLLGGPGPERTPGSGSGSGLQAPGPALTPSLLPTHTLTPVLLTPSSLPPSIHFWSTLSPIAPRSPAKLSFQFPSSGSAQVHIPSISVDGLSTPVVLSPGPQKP
How it was run: as §1

[3] = target: T3, GABPA (Homo sapiens, UniProt Q06546 1-454)
T3 sequence: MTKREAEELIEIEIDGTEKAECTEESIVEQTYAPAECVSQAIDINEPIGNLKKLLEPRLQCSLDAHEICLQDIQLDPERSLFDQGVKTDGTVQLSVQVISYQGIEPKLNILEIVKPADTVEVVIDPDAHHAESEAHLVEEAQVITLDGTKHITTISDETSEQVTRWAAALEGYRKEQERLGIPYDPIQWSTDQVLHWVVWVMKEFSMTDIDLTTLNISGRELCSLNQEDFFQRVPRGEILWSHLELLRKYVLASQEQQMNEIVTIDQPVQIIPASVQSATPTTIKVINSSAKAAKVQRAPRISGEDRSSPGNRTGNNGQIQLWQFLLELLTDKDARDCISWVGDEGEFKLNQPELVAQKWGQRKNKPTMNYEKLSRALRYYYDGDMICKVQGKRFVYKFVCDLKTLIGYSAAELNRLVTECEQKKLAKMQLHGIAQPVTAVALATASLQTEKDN
How it was run: as §1

[4] = target: T4, ERG (Homo sapiens, UniProt P11308 1-479)
T4 sequence: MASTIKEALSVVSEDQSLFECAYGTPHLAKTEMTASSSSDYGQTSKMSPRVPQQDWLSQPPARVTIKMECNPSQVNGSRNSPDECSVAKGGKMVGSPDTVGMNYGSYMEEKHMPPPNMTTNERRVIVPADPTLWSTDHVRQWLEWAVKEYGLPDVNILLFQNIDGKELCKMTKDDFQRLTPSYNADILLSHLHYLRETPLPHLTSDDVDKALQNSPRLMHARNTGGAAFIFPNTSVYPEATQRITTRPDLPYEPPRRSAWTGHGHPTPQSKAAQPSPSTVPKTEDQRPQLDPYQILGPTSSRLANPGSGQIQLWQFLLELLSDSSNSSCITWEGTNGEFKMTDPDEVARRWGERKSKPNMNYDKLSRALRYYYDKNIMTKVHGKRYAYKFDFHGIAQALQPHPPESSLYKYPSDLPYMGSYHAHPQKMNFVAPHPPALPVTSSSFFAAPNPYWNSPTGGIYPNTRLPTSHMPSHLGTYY
How it was run: as §1

[5] = target: ELF1 (Homo sapiens, UniProt P32519 1-619)
Chain of ELF1 (P32519 whole entry): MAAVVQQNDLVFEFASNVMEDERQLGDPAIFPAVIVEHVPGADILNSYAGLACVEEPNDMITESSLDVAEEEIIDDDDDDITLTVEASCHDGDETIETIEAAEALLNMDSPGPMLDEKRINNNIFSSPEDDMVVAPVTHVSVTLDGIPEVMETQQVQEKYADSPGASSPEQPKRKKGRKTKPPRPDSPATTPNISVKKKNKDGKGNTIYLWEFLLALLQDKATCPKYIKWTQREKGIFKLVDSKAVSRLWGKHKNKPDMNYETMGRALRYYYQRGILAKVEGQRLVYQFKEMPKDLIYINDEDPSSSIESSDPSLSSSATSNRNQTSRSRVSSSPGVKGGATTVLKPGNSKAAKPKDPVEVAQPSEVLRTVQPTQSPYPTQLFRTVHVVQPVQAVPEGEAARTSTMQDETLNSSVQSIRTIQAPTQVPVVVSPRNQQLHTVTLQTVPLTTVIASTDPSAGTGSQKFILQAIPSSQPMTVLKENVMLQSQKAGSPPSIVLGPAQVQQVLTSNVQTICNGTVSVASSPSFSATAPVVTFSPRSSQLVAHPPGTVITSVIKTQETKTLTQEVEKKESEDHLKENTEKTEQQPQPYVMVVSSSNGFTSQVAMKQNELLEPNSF
How it was run: as §1

[6] = target: T5, EHF (Homo sapiens, UniProt Q9NZC4 1-300)
T5 sequence: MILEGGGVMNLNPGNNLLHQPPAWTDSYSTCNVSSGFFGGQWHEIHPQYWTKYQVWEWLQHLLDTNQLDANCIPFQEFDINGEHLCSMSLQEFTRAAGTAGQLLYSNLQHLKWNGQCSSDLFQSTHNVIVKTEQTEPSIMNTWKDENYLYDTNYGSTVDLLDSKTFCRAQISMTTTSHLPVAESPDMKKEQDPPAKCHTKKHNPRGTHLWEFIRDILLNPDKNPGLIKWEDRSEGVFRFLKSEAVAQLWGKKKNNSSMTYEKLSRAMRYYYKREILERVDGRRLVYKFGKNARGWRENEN
How it was run: as §1

[7] = target: SPI1 (Homo sapiens, UniProt P17947 1-270)
How it was run: as §1

[8] = target: SPIB (Homo sapiens, UniProt Q01892 1-262)
Chain of SPIB (Q01892 whole entry): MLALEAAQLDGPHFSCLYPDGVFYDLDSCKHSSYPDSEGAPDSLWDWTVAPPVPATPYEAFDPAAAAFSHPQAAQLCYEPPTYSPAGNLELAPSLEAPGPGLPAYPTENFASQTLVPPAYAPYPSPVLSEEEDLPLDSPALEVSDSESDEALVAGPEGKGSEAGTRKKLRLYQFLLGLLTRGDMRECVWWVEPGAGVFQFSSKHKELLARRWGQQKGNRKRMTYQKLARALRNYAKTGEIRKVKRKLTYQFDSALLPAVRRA
How it was run: as §1

[9] = target: T6, ELK3 (Homo sapiens, UniProt P41970 1-407)
T6 sequence: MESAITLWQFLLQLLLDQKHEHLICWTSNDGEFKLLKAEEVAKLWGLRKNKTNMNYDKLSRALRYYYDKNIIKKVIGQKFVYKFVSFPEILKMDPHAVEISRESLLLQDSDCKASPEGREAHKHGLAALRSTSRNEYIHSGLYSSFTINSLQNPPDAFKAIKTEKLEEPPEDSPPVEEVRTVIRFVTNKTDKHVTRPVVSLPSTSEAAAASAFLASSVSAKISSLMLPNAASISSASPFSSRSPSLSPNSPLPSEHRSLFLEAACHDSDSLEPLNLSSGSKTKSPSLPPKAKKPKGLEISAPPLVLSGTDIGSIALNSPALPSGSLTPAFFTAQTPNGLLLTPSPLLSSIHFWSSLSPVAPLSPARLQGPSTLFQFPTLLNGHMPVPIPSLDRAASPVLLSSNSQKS
How it was run: as §1

Sequence | binding signal [1] | binding signal [2] | binding signal [3] | binding signal [4] | binding signal [5] | binding signal [6] | binding signal [7] | binding signal [8] | binding signal [9]
GCCTTC | 1.41 fold enrichment (6-mer frequency, TF over GST control) | 1.51 fold enrichment (6-mer frequency, TF over GST control) | 1.54 fold enrichment (6-mer frequency, TF over GST control) | 1.52 fold enrichment (6-mer frequency, TF over GST control) | 1.58 fold enrichment (6-mer frequency, TF over GST control) | 1.43 fold enrichment (6-mer frequency, TF over GST control) | 1.39 fold enrichment (6-mer frequency, TF over GST control) | 1.54 fold enrichment (6-mer frequency, TF over GST control) | 1.52 fold enrichment (6-mer frequency, TF over GST control)
CTAACA | 1.28 fold enrichment (6-mer frequency, TF over GST control) | 1.24 fold enrichment (6-mer frequency, TF over GST control) | 1.16 fold enrichment (6-mer frequency, TF over GST control) | 1.21 fold enrichment (6-mer frequency, TF over GST control) | 1.25 fold enrichment (6-mer frequency, TF over GST control) | 1.21 fold enrichment (6-mer frequency, TF over GST control) | 1.24 fold enrichment (6-mer frequency, TF over GST control) | 1.17 fold enrichment (6-mer frequency, TF over GST control) | 1.15 fold enrichment (6-mer frequency, TF over GST control)
ATCTAT | 1.15 fold enrichment (6-mer frequency, TF over GST control) | 1.14 fold enrichment (6-mer frequency, TF over GST control) | 1.17 fold enrichment (6-mer frequency, TF over GST control) | 1.09 fold enrichment (6-mer frequency, TF over GST control) | 1.16 fold enrichment (6-mer frequency, TF over GST control) | 1.12 fold enrichment (6-mer frequency, TF over GST control) | 1.09 fold enrichment (6-mer frequency, TF over GST control) | 1.15 fold enrichment (6-mer frequency, TF over GST control) | 1.13 fold enrichment (6-mer frequency, TF over GST control)
TCATCT | 1.23 fold enrichment (6-mer frequency, TF over GST control) | 1.28 fold enrichment (6-mer frequency, TF over GST control) | 1.27 fold enrichment (6-mer frequency, TF over GST control) | 1.15 fold enrichment (6-mer frequency, TF over GST control) | 1.3 fold enrichment (6-mer frequency, TF over GST control) | 1.13 fold enrichment (6-mer frequency, TF over GST control) | 1.18 fold enrichment (6-mer frequency, TF over GST control) | 1.28 fold enrichment (6-mer frequency, TF over GST control) | 1.16 fold enrichment (6-mer frequency, TF over GST control)
